A short description of experiment [1]: Cytometry Cell-Based qHTS for Inhibitors of the mTORC1 Signaling Pathway in MEF cells (AID 2668).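 Note: Tsc2-/- p53-/- mouse embryonic fibroblasts stably re-expressing wild-type Tsc2; percent cells positive for phospho-rpS6 Ser235/236 relative to propidium iodide stain; series mostly up to about 38 µM.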 A digest of the protocol:
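Read-out: phospho-rpS6 Ser235/236 immunofluorescence normalized to propidium iodide intensity, scored as % active cells against a rapamycin (7.5 nM) threshold. Cells: Tsc2-/-, p53-/- MEFs stably expressing WT Tsc2, compound-treated 24 hrs at 37 degree Celsius.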

Experiment [2] addresses Ubiquitin carboxyl-terminal hydrolase 2 (Homo sapiens) (UniProt O75604). Briefly: qHTS Validation Assay for Inhibitors of Ubiquitin-specific Protease USP2a Using CHOP2 as the Reporter (AID 463106). A digest of the protocol: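 Readout was coupled fluorescence (Ex 485/Em 531 nm), read 60 min after adding 25 nM final Ub-CHOP2 and 25 nM reporter substrate. Beforehand, 10 nM final USP2 core had 30 min at RT with compound in pH 8.0 buffer. Curves were fitted after normalization to NEM and flagged for artifacts using time-zero reads.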
A general note: Quantitative high-throughput screening tests each substance at several concentrations.

For experiment [3], the target named is DNA polymerase III PolC-type (Bacillus subtilis (strain 168)) (UniProt P13267). As to the kind of experiment: qHTS Validation Assay for the Inhibitors of DNA Replication in Gram-Positive Bacteria (AID 485295).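 Note: reconstituted holoenzyme with PolC plus beta clamp SSB and primase; PicoGreen fluorescence of double-stranded DNA made on primed circular M13 template; series mostly up to about 57 µM.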 A digest of the protocol: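 PicoGreen fluorescence (ex 480–485/em 535–540 nm) reports dsDNA synthesized on ssM13Gori template with dNTPs/NTPs. Enzyme: holoenzyme rebuilt from purified PolC, beta subunit, SSB and primase. Compound preincubated before substrate addition; RT throughout.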

Experiment [4] addresses Tumor susceptibility gene 101 protein (Homo sapiens) (UniProt Q99816). Briefly: qHTS Validation Assay for Iinhibitors of HIV-1 Budding by Blocking the Interaction of PTAP/TSG101 (AID 485342; calls by dose curve). The gist of the method: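 FP read-out: FITC-PTAP peptide, 50 nM final, binding Tsg101 binding domain, 10 uM final; 20 min r.t.; 10 mM HEPES pH 7.5, 0.15 M NaCl, 0.01% Tween 20, 3 mM EDTA, 0.1 mM TCEP.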

Experiment [5] has as its target Beta-2 adrenergic receptor (Homo sapiens) (UniProt P07550). As to the kind of experiment: qHTS validation assay of beta-arrestin-biased ligands of beta2-adrenergic receptor (AID 485366). A digest of the protocol: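 Agonism was measured as beta-arrestin recruitment to recombinant beta2-AR, releasing tTA to drive luciferase. Cells were exposed for 18 hr at 37 degrees C to a series up to 46 microM. %Activity from corrected luminescence gave concentration-response curves.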

The target in experiment [6] is ATP-dependent 6-phosphofructokinase (Trypanosoma brucei brucei) (UniProt O15648). Briefly: qHTS Validation Assay to Find Inhibitors of T. brucei phosphofructokinase (AID 485368). The gist of the method:
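ADP-Glo luminescence, two-step: residual ATP depleted, then ADP converted to ATP for luciferase. Enzyme 1.25 nM, F6P 0.5 mM, ATP 0.1 mM, pH 8.0 TEA buffer, 45 min RT. Curves fitted and classed by quality and efficacy.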

Experiment [7] deals with Thioredoxin reductase 1, cytoplasmic (Rattus norvegicus) (UniProt O89049). Briefly: qHTS Assay for Inhibitors of Mammalian Selenoprotein Thioredoxin Reductase 1 (TrxR1) (AID 488773).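 Note: drop in NADPH fluorescence over an 8 min run after selenite addition; series mostly up to about 57 µM; nearly all actives have a fitted effect of over 40% in size.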 The following applies: Potency: inhibition. A digest of the protocol: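 Inhibition is scored from the loss of NADPH fluorescence between first and last reads of an 8-min kinetic run. Selenite (400 uM) was the substrate, added after 15 min compound preincubation at room temperature.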

The target in experiment [8] is Flap endonuclease 1 (Homo sapiens) (UniProt P39748). Briefly: qHTS Validation Assay for the Inhibitors of Human Flap endonuclease 1 (FEN1) (AID 488816). A digest of the protocol:
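qHTS format: compounds and 10 nM FEN1 incubated 15 min at room temperature before adding 50 nM substrate. Cleavage followed by reads at 0 and 15 min; normalized data fitted to a four-parameter Hill curve.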

The target of experiment [9] is M-phase phosphoprotein 8 (Homo sapiens) (UniProt Q99549). Briefly: qHTS Validation Assay for Inhibitors for MPP8 Chromodomain Interactions with Methylated Histone Tails (AID 488949).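 Note: AlphaScreen signal from MPP8 chromodomain bound to biotinylated H3K9me3 peptide; top concentration of the series differs between compounds; nearly all actives have a fitted effect of over 55% in size.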 A digest of the protocol: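 AlphaScreen read-out: streptavidin donor and nickel chelate acceptor beads (final 10 ug/mL), 30 min in the dark at RT. Complex of 50 nM MPP8 and 50 nM b-H3(1-18)K9me3 peptide had been exposed to compounds for 30 min beforehand.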

The target in experiment [10] is Methanococcus maripaludis chaperonin (MmCpn) (UniProt Q6LX38). As to the kind of experiment: High-Throughput Screening for Modulators of Cytosolic Chaperonin Activity: MmCpn Primary Screen (AID 488978). The gist of the method: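 ADP formation read by HTRF Transcreener, 665/590 nm emission after 320 nm excitation. Enzyme: archaeal chaperonin at 50 nM final; substrate ATP 30 uM final; 10 min, 37C, after 5 min compound preincubation at RT.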

For experiment [11], the target named is D(1A) dopamine receptor (Homo sapiens) (UniProt P21728). Briefly: HTS Assay for Allosteric Agonists of the Human D1 Dopamine Receptor: Primary Screen for Agonists (AID 488981). A digest of the protocol:
(§1)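 Calcium flux in an inducible, force-coupled HEK293 Trex D1 line (overnight at 30 C): agonist mode is the 180 s kinetic read after compound; potentiator mode is the following 180 s read after dopamine at EC20.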

For experiment [12] the target is unchanged. As to the kind of experiment: HTS Assay for Allosteric Agonists of the Human D1 Dopamine Receptor: Primary Screen for Potentiators (AID 488982). The gist of the method:
as §1

Experiment [13] has the same target. Briefly: HTS Assay for Allosteric Agonists of the Human D1 Dopamine Receptor: Primary Screen for Antagonists (AID 488983).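 Note: calcium flux response to an EC80 dopamine challenge measured with no-wash dye; nearly all actives have a fitted effect of over 65% in size.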 Note: potency is the fitted concentration of half-maximal effect. A digest of the protocol:
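Kinetic fluorescence at 1 cycle/sec tracked intracellular calcium in force-coupled, tetracycline-inducible HEK293 T-REx D1 cells. Loss of response to an EC80 dopamine dose, given 180 s after compound, marked antagonists.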

Experiment [14] in a line: qHTS Validation Assay to Find Inhibitors of Chronic Active B-Cell Receptor Signaling (AID 485345; active = well fitted curve in the direction sought with a large enough effect in the main read-out, with a control signal flat, not every such curve was filed as active). A digest of the protocol:
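Read-out: ratio of filter-corrected green (IkappaBalpha fusion) to red (native) luciferase signal in doxycycline-induced TMD8 cells after 4 h at 37C. Titration spanned 46 uM–3 nM; Data were normalised to basal cells and 10 uM MG-132 wells.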

Experiment [15] has as its target Chromobox protein homolog 1 (Homo sapiens) (UniProt P83916). Briefly: qHTS Validation Assay for Inhibitors of HP1-beta Chromodomain Interactions with Methylated Histone Tails (AID 488953).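 Note: loss of AlphaScreen luminescence from HP1-beta binding biotinylated H3K9me3 peptide; series mostly up to about 110 µM; nearly all actives have a fitted effect of over 50% in size.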 The gist of the method: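 Disruption of preformed HP1-beta:H3K9me3 peptide complexes (both 50 nM, PBS pH 7.4 with 0.01% Tween-20) is measured by AlphaScreen after 30 min compound exposure at room temperature, using streptavidin donor and nickel chelate acceptor beads at 10 ug/mL final.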

A short description of experiment [16]: Validation screen for small molecules that induce DNA re-replication in MCF 10A normal breast cells (AID 463097). Note: nearly all actives have a fitted effect of over 60% in size. Note: potency is the fitted concentration of half-maximal effect. The gist of the method: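 250 MCF 10A cells/well; compound pin-transferred; 48 hr, 37 C, 5% CO2; Hoechst 40 min; imaged 405/500-530 nm. Hits = more high-intensity nuclei.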
Experiment [17] in a line: Quantitative high throughput screen for delayed death inhibitors of the malarial parasite plastid, 48 hour incubation (AID 488752). Note: nearly all actives have a fitted effect of over 65% in size. Note: potency is the fitted concentration of half-maximal effect. The gist of the method:
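First, compound was pinned into RPMI 1640 medium containing 0.5% Albumax. Next, reporter-parasite-infected erythrocytes were added to 2% hematocrit and 0.1% parasitemia. After 48 h at 37 C under 5% CO2, luciferase detection reagent was added and luminescence read.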

In experiment [18] the target is Transient receptor potential cation channel subfamily V member 1 (Homo sapiens) (UniProt Q8NER1). Briefly: HTS Assay for Compounds that Act as Enhancers of the Vanilloid Receptor 1 (AID 488979). The gist of the method: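 Calcium influx kinetics via Fluo-8 (480/520 nm) in TRPV1-expressing cells, 2000/well cultured overnight at 35.5C. Compound-alone read 3 min (agonist phase), followed by EC20 capsaicin challenge for 2 min (enhancer phase).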

For experiment [19], the target named is Thyrotropin receptor (Homo sapiens) (UniProt P16473). Briefly: qHTS Assay for Antagonists of the Thyroid Stimulating Hormone Receptor (AID 488980). Note: series mostly up to about 58 µM. A digest of the protocol: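 TSHR-HEK293 cells; 70 uM RO 20-1724 PDE inhibitor; compound + EC80 TSH (4 nM final); anti-cAMP cryptate antibody/cAMP-d2 in lysis buffer, 30 min RT; HTRF 665/620 nm read.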
Experiment [20] is described as follows: Quantitative high throughput screen for delayed death inhibitors of the malarial parasite plastid, 96 hour incubation (AID 488745). Note: nearly all actives have a fitted effect of over 70% in size. Note: potency is the fitted concentration of half-maximal effect. A digest of the protocol:
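Readout is firefly luciferase luminescence from an integrated reporter in P. falciparum; lower signal marks inhibited growth. Cultures at 2% hematocrit and 0.1% parasitemia were treated with compound across two generations (96 h, 37 C, 5% CO2).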

Inconclusive results are not listed. Calls of active or inactive are those of the source. Unless noted, calls come from the whole dose curve; as a rule, active = well fitted curve in the direction sought with a large enough effect; inconclusive = small, poorly fitted or top-dose-only effect, or another doubt; inactive = no such curve, though single readings can be large; an effect the other way counts as inactive or inconclusive.

Ubiquitin carboxyl-terminal hydrolase 2 (Homo sapiens), sequence (O75604 whole entry, looked up): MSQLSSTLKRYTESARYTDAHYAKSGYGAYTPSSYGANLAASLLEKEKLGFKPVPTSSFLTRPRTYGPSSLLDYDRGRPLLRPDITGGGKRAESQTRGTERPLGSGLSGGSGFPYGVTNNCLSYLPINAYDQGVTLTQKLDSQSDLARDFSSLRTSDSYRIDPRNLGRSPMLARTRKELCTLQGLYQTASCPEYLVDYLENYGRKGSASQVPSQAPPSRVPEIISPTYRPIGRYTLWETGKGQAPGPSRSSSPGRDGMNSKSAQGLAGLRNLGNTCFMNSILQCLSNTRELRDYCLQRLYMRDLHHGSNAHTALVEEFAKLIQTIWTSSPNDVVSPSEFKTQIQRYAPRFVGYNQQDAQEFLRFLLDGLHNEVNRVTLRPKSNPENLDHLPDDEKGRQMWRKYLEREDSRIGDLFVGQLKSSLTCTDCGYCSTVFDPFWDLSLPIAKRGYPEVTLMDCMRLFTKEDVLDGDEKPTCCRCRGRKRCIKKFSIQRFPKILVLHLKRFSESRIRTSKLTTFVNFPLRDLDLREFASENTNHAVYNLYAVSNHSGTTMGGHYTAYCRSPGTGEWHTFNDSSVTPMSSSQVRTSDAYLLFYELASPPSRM
Thyrotropin receptor (Homo sapiens), sequence (P16473 whole entry, looked up): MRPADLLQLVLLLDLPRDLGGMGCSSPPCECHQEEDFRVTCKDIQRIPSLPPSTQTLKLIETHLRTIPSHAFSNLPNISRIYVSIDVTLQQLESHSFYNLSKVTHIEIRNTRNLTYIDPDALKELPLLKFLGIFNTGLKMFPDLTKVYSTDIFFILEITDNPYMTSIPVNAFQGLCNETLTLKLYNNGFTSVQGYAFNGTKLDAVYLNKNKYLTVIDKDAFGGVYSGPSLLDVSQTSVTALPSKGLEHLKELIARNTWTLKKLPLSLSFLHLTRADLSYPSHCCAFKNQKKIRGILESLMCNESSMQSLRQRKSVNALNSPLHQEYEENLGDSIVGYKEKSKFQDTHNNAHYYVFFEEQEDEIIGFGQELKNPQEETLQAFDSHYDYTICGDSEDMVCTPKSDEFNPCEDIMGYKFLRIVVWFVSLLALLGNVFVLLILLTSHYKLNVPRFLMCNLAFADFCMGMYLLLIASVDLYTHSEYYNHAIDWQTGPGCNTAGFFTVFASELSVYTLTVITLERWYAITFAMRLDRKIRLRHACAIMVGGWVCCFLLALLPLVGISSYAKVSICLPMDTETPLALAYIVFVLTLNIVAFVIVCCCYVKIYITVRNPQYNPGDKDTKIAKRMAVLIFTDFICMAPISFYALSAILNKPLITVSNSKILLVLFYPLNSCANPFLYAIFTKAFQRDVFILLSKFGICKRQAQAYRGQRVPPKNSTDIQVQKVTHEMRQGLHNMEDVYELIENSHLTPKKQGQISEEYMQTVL
Thioredoxin reductase 1, cytoplasmic (Rattus norvegicus), sequence (O89049 whole entry, looked up): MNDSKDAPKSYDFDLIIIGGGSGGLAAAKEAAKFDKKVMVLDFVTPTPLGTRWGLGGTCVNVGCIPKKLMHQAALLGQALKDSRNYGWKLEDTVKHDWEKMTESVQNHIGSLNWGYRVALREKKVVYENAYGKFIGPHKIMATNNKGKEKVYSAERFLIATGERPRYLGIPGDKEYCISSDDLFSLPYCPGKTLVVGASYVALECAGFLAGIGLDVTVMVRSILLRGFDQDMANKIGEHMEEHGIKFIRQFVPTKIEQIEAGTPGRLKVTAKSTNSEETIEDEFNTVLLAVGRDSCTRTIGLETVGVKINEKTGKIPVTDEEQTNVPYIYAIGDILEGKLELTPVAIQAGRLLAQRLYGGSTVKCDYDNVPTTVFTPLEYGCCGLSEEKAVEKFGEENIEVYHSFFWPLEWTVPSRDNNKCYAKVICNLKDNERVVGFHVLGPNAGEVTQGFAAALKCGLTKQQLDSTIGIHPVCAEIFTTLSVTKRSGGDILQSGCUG
Transient receptor potential cation channel subfamily V member 1 (Homo sapiens), sequence (Q8NER1 whole entry, looked up): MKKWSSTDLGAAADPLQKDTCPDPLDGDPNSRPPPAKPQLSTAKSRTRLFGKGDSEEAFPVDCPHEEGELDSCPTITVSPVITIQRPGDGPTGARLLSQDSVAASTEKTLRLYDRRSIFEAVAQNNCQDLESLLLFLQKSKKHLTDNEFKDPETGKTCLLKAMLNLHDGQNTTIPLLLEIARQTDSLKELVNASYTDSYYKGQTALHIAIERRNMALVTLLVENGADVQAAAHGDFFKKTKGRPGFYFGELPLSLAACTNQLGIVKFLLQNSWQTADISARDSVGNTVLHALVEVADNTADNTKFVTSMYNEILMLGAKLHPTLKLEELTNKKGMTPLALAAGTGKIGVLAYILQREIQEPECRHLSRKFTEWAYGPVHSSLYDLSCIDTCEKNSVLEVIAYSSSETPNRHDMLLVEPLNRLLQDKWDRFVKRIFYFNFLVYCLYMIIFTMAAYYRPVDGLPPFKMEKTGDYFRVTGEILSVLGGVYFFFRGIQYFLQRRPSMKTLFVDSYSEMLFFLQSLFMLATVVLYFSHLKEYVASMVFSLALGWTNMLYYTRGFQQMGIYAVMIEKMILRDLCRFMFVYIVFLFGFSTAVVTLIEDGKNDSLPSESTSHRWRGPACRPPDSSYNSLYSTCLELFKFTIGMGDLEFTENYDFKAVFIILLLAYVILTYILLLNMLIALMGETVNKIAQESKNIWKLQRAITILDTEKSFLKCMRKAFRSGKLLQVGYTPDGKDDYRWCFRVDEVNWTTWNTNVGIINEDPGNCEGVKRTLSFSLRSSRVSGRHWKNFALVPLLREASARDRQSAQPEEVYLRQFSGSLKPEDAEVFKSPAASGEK
Flap endonuclease 1 (Homo sapiens), sequence (P39748 whole entry, looked up): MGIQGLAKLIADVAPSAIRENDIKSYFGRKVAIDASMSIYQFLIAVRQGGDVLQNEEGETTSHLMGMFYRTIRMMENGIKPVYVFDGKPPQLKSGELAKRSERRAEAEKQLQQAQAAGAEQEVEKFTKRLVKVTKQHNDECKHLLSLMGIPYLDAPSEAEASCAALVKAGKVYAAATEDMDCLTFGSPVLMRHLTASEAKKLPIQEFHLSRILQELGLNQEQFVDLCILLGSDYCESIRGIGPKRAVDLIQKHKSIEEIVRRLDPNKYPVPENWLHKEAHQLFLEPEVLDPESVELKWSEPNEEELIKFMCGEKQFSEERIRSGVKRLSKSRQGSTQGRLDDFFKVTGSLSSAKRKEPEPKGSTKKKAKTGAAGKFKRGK
Beta-2 adrenergic receptor (Homo sapiens), sequence (P07550 whole entry, looked up): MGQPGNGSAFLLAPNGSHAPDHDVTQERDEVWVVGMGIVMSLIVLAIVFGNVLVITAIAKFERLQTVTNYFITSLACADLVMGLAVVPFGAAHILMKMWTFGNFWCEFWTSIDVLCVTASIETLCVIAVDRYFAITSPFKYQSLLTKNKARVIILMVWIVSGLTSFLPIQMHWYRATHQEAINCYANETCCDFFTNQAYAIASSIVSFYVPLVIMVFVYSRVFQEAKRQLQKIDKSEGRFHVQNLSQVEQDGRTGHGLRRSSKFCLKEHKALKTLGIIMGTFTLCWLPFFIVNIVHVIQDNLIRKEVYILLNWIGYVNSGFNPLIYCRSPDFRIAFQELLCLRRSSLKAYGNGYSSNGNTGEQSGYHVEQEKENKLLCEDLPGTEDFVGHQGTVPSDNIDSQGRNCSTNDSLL
D(1A) dopamine receptor (Homo sapiens), sequence (P21728 whole entry, looked up): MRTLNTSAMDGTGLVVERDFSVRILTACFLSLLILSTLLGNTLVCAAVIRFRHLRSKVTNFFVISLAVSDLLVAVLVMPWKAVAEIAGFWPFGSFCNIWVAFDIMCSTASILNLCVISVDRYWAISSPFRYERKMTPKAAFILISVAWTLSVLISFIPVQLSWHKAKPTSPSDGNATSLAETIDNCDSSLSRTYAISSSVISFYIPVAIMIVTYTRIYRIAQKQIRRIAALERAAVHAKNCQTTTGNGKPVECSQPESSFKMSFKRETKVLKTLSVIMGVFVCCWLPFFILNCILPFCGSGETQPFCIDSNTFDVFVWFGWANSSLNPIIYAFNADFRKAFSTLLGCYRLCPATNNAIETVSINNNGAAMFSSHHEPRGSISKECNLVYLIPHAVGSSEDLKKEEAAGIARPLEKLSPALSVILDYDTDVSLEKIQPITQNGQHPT
ATP-dependent 6-phosphofructokinase (Trypanosoma brucei brucei), sequence (O15648 whole entry, looked up): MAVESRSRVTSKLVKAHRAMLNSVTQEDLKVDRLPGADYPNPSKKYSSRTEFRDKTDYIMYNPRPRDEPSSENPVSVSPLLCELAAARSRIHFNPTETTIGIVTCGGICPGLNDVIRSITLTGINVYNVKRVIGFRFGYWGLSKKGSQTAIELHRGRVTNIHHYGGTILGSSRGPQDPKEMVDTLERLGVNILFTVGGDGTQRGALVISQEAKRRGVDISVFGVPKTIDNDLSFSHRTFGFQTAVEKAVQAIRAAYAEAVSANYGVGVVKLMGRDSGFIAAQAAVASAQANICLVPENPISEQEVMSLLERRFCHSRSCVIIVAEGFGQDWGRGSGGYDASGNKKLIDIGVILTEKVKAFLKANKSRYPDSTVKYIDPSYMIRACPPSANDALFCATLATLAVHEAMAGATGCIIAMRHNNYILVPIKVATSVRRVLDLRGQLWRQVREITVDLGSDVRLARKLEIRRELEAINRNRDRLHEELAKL
Tumor susceptibility gene 101 protein (Homo sapiens), sequence (Q99816 whole entry, looked up, the tested form may be a part): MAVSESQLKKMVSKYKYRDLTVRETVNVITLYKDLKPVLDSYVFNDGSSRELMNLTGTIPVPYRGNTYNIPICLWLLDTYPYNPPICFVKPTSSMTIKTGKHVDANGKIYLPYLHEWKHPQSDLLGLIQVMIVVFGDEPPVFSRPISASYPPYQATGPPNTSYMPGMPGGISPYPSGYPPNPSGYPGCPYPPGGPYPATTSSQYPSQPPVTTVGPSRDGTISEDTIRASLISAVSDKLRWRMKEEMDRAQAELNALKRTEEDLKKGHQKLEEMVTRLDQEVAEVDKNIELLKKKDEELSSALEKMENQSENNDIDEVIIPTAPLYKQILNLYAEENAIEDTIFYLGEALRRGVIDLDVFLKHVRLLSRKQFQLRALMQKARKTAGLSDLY

On to `O=C1NC(=O)/C(=C/c2ccc3c(c2)OC(F)(F)O3)S1`, for which the molecule was called inactive in [1], in experiment [2], in experiment [3], in [4], in experiment [5] and in experiment [8]. The call in experiment [10], in [11] and in experiment [12] was inactive. The Potency result in [6], in experiment [7], in [9] and in experiment [13] was “inactive” throughout.

As for `CCN(CC)CCNC(=O)c1ccc(NS(C)(=O)=O)cc1`, the molecule was called inactive in experiment [1], in experiment [2], in experiment [3], in experiment [4], in experiment [14] and in experiment [5]. Moreover, the result in experiment [8], in [10], in experiment [11] and in [12] was inactive. Further, the Potency result in experiment [6], in experiment [7], in experiment [9], in experiment [15] and in experiment [13] was “inactive” throughout.

Turning to `Clc1ccc2c(c1)N=C(N1CCNCC1)c1ccccc1N2`, the result in experiment [2], in experiment [3], in [4], in experiment [5], in experiment [8] and in experiment [10] was inactive. Besides, the Potency result in experiment [6], in experiment [9] and in experiment [15] was “inactive” each time. In [13], the Potency was 0.562 µM (active).

`COc1ccccc1N1CCN(CCN2C(=O)CC3(CCCC3)CC2=O)CC1`: the call in experiment [1], in [2], in experiment [3], in experiment [4], in experiment [14] and in experiment [5] was inactive. The molecule was classed as inactive in experiment [8], in [10], in [18], in [19], in [11] and in [12]. Besides, the Potency entry in experiment [16], in experiment [6], in [17], in experiment [7], in experiment [9] and in experiment [15] was “inactive” each time. In addition, in experiment [13], the Potency result was “inactive”.

As to `CN(C)c1cc2c(Nc3ccc4c(cnn4Cc4ccccc4)c3)ncnc2cn1`, the Potency in experiment [16] is 3.16 µM (active); in experiment [20], 7.38 µM (active); in experiment [17], 4.65 µM (active). For the same molecule, the outcome in experiment [2], in [3], in experiment [4], in experiment [5], in experiment [10] and in [18] was inactive. The call in [19], in experiment [11] and in experiment [12] was inactive. The Potency result in [7], in [9] and in experiment [13] was “inactive” in each case.

In the case of `C[N+](C)(C)CCO`, the outcome in experiment [1], in experiment [2], in [3], in [4], in experiment [14] and in [5] was inactive. Also, the molecule was classed as inactive in experiment [8], in experiment [10], in [18], in experiment [19], in experiment [11] and in experiment [12]. Besides, the Potency entry in experiment [16], in experiment [20], in [17], in experiment [7], in experiment [9] and in experiment [15] was “inactive” each time. Besides, the Potency entry in experiment [13] is “inactive”.

As to `N[C@@H](Cn1ccc(=O)c(O)c1)C(=O)O`, the molecule was classed as inactive in [1], in experiment [2], in experiment [3], in experiment [4], in experiment [14] and in experiment [5]. The call in experiment [8], in [10], in experiment [11] and in experiment [12] was inactive. Also, the Potency result in experiment [7], in experiment [9], in [15] and in experiment [13] was “inactive” in each case.

Consider `Brc1ccc([C@H]2CN3CCSC3=N2)cc1`, for which the molecule was called inactive in [1], in [2], in experiment [3], in [4], in experiment [14] and in experiment [5]. In addition, the molecule was classed as inactive in experiment [8], in [10], in [18], in experiment [19], in [11] and in experiment [12]. The Potency in experiment [16] was 7.08 µM (active). The Potency result in experiment [6], in [20], in experiment [17], in [7], in experiment [9] and in [13] was “inactive” in each case.

Take `COC(=O)C1=CO[C@@H](O)[C@@H]2C(CO)=CC[C@H]12`: the result in experiment [1], in [2], in experiment [3], in experiment [4], in experiment [14] and in [5] was inactive. Besides, the call in experiment [8], in experiment [10], in [11] and in experiment [12] was inactive. Moreover, the Potency entry in experiment [6], in experiment [7], in [9], in [15] and in experiment [13] was “inactive” each time.

Source of the values: PubChem BioAssay (NCATS).
